# Over roughly 33,000 sequences, “E-score (-0.5 to 0.5)” has its median near -0.013; the highest 2% begin near 0.3. Shown is part of a subset that was picked to be rich in the highest values.
# Molecular target: T1, Msn1 (UniProt P22148)
# T1 sequence: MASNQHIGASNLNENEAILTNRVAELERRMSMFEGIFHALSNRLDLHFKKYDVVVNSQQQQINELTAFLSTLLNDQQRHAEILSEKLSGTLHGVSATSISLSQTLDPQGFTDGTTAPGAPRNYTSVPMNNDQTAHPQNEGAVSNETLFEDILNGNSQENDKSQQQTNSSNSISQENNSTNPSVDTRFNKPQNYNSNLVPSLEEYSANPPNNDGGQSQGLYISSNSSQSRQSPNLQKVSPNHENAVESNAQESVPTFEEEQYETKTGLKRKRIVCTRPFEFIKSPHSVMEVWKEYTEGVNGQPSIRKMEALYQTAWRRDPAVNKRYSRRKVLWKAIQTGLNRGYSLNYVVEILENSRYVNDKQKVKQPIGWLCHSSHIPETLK
# Assay: PBM E-score (8-mer binding enrichment) (E-score (-0.5 to 0.5)); higher = stronger / more preferred TF binding
# Settings: protein concentration: 200 nM; construct: GST-full length
# Description: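 Universal 'all 10-mer' protein binding microarrays (Agilent AMADID 015681) probed with GST-tagged S. cerevisiae TFs (full-length or DBD) made by in vitro transcription/translation (PURExpress), about 100-200 nM. Bound TF was detected with fluorescent anti-GST. Each ungapped 8-mer (which stands for itself and its reverse complement) is scored by the PBM enrichment score (E-score), a modified Wilcoxon-Mann-Whitney statistic from -0.5 to +0.5, computed with the Universal PBM Analysis Suite. Scale: above 0.35 generally sequence-specific binding.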
row,Sequence,PBM E-score
1,ATGTCGTC,0.191
2,GGTGTCCA,0.352
3,ACCTTCTC,-0.183
4,CATCTTCA,0.0522
5,AGATGTGA,-0.0694
6,ATTTTGTG,0.144
7,GATGTCGA,0.0163
8,CTAGCTCA,-0.0294
9,GCCTATAA,0.0368
10,ATTGAACA,0.124
11,CTTGTTAA,-0.0116
12,ATGTACTA,0.233
13,GTGTCGCA,0.0382
14,ATGGGTAA,0.0578
15,GACAATAC,0.377
16,CGCCGGCG,0.204
17,CGACATAA,0.286
18,AGCAGTTA,-0.0695
19,CGTACGGC,-0.134
20,GTGCCTGA,-0.25
21,CCGACCCC,-0.354
22,CCGTTGAA,0.00808

row,Sequence,PBM E-score
1,TACATAAA,0.15
2,AGTACAAG,0.251
3,ACAAATCT,0.308
4,CTTGTACA,0.311
5,CAGGTCTC,-0.00322
6,AGCCAATA,-0.113
7,ACTATACC,0.0929
8,AGCGGACT,-0.229
9,CATGACAA,0.383
10,CGATTGTA,0.088
11,AGGACAAT,0.483
12,CGACAATC,0.113
13,AGAACAAA,0.303
14,AAGGACGT,0.32
15,GACATTAA,0.431
16,ATCACAAT,-0.035
17,ATGTTTTG,0.12
18,ACACATTA,0.0185
19,AGGGACGA,0.261
20,AGTATGTC,0.353
21,CGCCAAGA,-0.142
22,CTGGGCCC,-0.252

row,Sequence,PBM E-score
1,AACATTCA,-0.0503
2,ACAATACG,0.0932
3,AGGAAATC,0.0408
4,CCTTGTAC,0.183
5,AAATATGC,-0.0194
6,CTACCTCC,-0.0369
7,ATCCCGGG,0.0417
8,TGTACTAA,0.321
9,CCATTTTC,0.136
10,CTCACGGA,0.0943
11,ATTAGCAA,0.22
12,GAACGTCC,0.206
13,ATATTAAA,0.344
14,CGGACGAA,0.337
15,AGTCGGAG,-0.189
16,TCGGGAAA,0.176
17,GAAATGTA,0.245
18,AGGATACG,-0.105
19,ACTAGCGA,0.0418
20,AACAAACC,0.155
21,CATACTCA,0.0936
22,CGCTAACC,-0.084

row,Sequence,PBM E-score
1,CGACAAAC,0.36
2,GCACATGA,-0.0829
3,ATGATCTG,0.0873
4,GACCATGC,0.0413
5,AGACAAAT,0.482
6,GTTAAGAA,-0.0961
7,AGAGTATG,-0.143
8,TATACAAA,0.183
9,CATTGTCC,0.456
10,AGCTGGAG,-0.251
11,AGACAAGA,0.3
12,GGGGGAAC,-0.456
13,CTATGACC,-0.0237
14,AAGTCTTG,0.0419
15,GGTGGTAC,-0.152
16,AATTGTTC,0.245
17,GATGTCAC,0.26
18,AACATGTA,0.186
19,GACATAGA,0.36
20,ACGAGGAC,0.324
21,AAGTCGCT,-0.0636
